High-throughput results: PubChem BioAssay, National Center for Advancing Translational Sciences (NCATS)
APEX1 inh = blocks human APE1 abasic DNA cleavage | Potency, µM (doses to about 65.8 µM), without a hit: at the top dose activity change, negative = inhibition, actives largely listed as inhibitors | AID 2517 | P27695 | 350,000 compounds, 0.35% hits | recombinant APE1, TAMRA/BHQ-2 abasic DNA cleavage fluorescence;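 also: plate controls were vehicle for no effect and reference inhibitor for full effect; nearly all actives have a fitted effect of over 55% in size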
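Quantitative HTS: incision of a TAMRA/BHQ-2 double-stranded substrate bearing a tetrahydrofuran abasic site by 0.75 nM APE1 raises fluorescence. Substrate 50 nM final, added after 15 min compound preincubation at room temperature; progress as third-minus-first kinetic read difference.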
BLM inh = Bloom syndrome helicase (human) inhibition. P54132. recombinant BLM DNA unwinding, fluorescence dequenching. Potency, µM (series often up to 56.1 µM), inactives show at the top dose activity change, negative = inhibition, actives largely listed as inhibitors. 350,000 compounds, 0.2% hits. AID 2528;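 also: plate controls were vehicle for no effect and no enzyme for full effect; nearly all actives have a fitted effect of over 35% in size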
KAT2A inh = blocks human GCN5L2 histone acetyltransferase | GCN5L2 HAT assay, ThioGlo1 CoA-SH fluorescence | Potency, µM (highest dose often 58.9 µM), for the others: at the top dose activity change, negative = inhibition, actives largely listed as inhibitors | 390,000 compounds, 0.21% hits | AID 504327
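Titration-based screen in which CoA formation is detected via maleimide probe ThioGlo1 (50uM) turning fluorescent on thiol reaction; substrates H3(1-25) 75uM and acetyl-CoA 70uM, GCN5L2 20nM, 20 min incubation at room temperature.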
L3MBTL1 inh = blocks human L3MBTL1. Potency, µM (series often up to 57.1 µM), inactives show at the highest dose activity, negative = inhibition, most hits filed as inhibitors. Q9Y468. AID 485360. 230,000 compounds, 0.66% hits. AlphaScreen L3MBTL1–H3K9me1 peptide binding; also: nearly all actives have a fitted effect of over 60% in size
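Displacement of a biotinylated histone H3(1-15) peptide monomethylated at Lys9 (75 nM) from L3MBTL1 (50 nM) was measured by AlphaScreen after a 30 min room-temperature compound incubation; cefsulodin titration served as intraplate control.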
RECQ1 helicase = inhibitors of human RECQ1 DNA helicase | P46063 | RECQ1 DNA unwinding, red fluorescence kinetic read | Potency, µM (series often up to 57.3 µM), without a hit: at the highest dose activity, negative = inhibition, actives largely listed as inhibitors | 240,000 compounds, 0.54% hits | AID 2549;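 also: plate controls were vehicle for no effect and no enzyme for full effect; nearly all actives have a fitted effect of over 30% in size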
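50 nM RECQ1T1 preincubated 15 min with compound in Tris pH 8.0 buffer with MgCl2, DTT, Tween-20 and 2.5 ug/ml poly(dI-dC); started with 200 nM TAMRA/BHQ-2 forked duplex and 2 mM ATP. Unwinding read as fluorescence (525/598 nm), two reads 2 h apart.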
JMJD2E inh = blocks human JMJD2E demethylase activity; B2RXH2; JMJD2E catalytic domain, FDH-coupled NADH fluorescence (FDH is formaldehyde dehydrogenase); Potency, µM (highest dose often 57.1 µM), without a hit: top-dose activity change, negative = inhibition, hits mostly inhibitors; 230,000 compounds, 1.6% hits; AID 2147; active = well fitted inhibition curve with a large enough effect, not every such curve was filed as active; inconclusive = small, poorly fitted or top-dose-only effect, or another doubt; inactive = no such curve, though single readings can be large or run the other way;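 also: 0% = wells with enzyme and -100% = buffer wells without enzyme; nearly all actives have a fitted effect of over 50% in size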
Target sequence (B2RXH2 1-337 limits assumed): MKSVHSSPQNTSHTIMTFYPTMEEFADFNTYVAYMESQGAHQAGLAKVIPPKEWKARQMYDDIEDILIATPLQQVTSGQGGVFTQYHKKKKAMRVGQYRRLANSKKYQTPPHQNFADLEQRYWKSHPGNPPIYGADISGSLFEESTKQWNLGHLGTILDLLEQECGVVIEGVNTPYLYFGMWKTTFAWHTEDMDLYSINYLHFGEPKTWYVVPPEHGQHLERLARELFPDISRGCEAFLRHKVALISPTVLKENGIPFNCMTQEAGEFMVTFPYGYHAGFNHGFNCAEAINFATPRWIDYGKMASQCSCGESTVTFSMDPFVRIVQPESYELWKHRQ
* marks the source's active call; other numbers are inactive results; i = inactive; ? = inconclusive; · = no result given; [ ] = another dose, or the depositor's remark. Only a selection was taken, and hits are over-represented in it overall. Unless noted, calls follow the shape of the dose curve; as a rule, active = well fitted curve in the direction sought with a large enough effect; inconclusive = small, poorly fitted or top-dose-only effect, or another doubt; inactive = no such curve, though single readings can be large; an effect the other way counts as inactive or inconclusive. Unless noted, % is scaled to controls: 0 for no effect and ±100 for the full control effect; potency is read from the fitted curve at half-maximal effect.

SMILES | APEX1 inh | BLM inh | KAT2A inh | L3MBTL1 inh | RECQ1 helicase | JMJD2E inh
COc1cc(N=Nc2cccc(S(N)(=O)=O)c2)c2ccccc2c1N | ? | 3.98µM* | -10.0% | -25.5% | i | ?
COc1cc(OC)c2c(c1)OC(c1ccccc1)CC2=O (centres undefined) | -2.7% | 0.4% | 8.5%[0.501 µM] | · | -6.9% | ?
Oc1ccc2ccccc2c1N=Nc1ccccc1F | -3.5% | -2.0% | -6.8% | 8.91µM* | -20.1% | ?
C[N+](C)(C)CC[N+]1(C)Cc2c(Cl)c(Cl)c(Cl)c(Cl)c2C1 | -3.3% | 80.0% | 20µM* | · | 0.9% | -4.8%
O=C1c2cccc3cccc(c23)C(=O)N1/N=C/c1ccc(O)cc1O | -9.0% | -7.1% | -2.5% | -8.5% | -9.2% | 8.2%
Cc1ccccc1NC(=S)c1nc2ccccc2[nH]1 | -2.7% | -4.2% | -4.8% | ? | -5.8% | 18.9µM*
O=C(COC(=O)c1ccc([N+](=O)[O-])s1)NC(=O)NCc1ccccc1 | ? | -12.6% | 17.9% | 11.2µM* | i | 1.1%
O=C(/C=C/c1ccc(O)c(O)c1)c1ccc(O[C@@H]2O[C@H](CO)[C@@H](O)[C@H](O)[C@H]2O)c(O)c1O | ? | -0.2% | -22.0% | · | -10.4% | ·
CSc1nc(SCC(=O)O)c2sc3nc(-c4ccccc4)c4c(c3c2n1)CCC4 | ? | -15.7% | ? | -5.0% | -18.8% | ?
O=C(CSc1nc(-c2ccc(F)cc2)nc2c1Cc1ccccc1O2)Nc1ccc(F)cc1 | 14.5% | · | · | · | · | ·
O=C(O)C1Nc2c(Cl)cc(Cl)cc2C2C=CCC12 (centres undefined) | 13.4µM* | ? | 3.55µM* | 3.55µM* | · | ·
Cc1ccc(NC(=O)CN2C(=O)S/C(=C\c3ccc(-c4cccc(C(=O)O)c4C)o3)C2=O)cc1C | ? | ? | -0.1% | -4.4% | 12.4% | ?
Nc1cc(=O)[nH]c(SCC(=O)Nc2ccc(F)c(Cl)c2)n1 | 2.6% | 1.5% | -6.3%[0.501 µM] | · | -10.5% | -5.6%
COc1ccc2c(c1)SCC/C2=C\CN1C(=O)CCC1=O | 2.0% | -9.2% | -0.7% | -4.0% | 2.5% | 11.2%
COc1cc(/C=C2\C(=O)N(c3ccc(NC(C)=O)cc3)N=C2c2ccccc2)ccc1O | ? | -0.4% | 7.2% | -2.9% | 30.4% | -26.4%
Cn1nc(-c2ccc(Cl)cc2)nc2c(=O)n(C)c(=O)nc1-2 | ? | 5.62µM* | -4.9% | ? | 1.58µM* | ?
COc1ccc(C(=O)Nc2nc3c(s2)Cc2cc(OC)ccc2-3)cc1 | ? | ? | -2.8% | -23.6% | 16.8% | -6.5%
O=C(/C=C/Nc1ccc(S(=O)(=O)Nc2cnc3ccccc3n2)cc1)c1ccccc1 | 6.1% | 2.1% | -6.0% | · | 1.1% | -5.3%
Nc1nc(CN2CCCCCC2)nc(Nc2ccccc2)n1 | -2.7% | 1.3% | -2.7% | 28.2µM* | -20.7% | ?
O=C(O)CCC/C=C\C[C@@H]1[C@@H](CC[C@@H](O)CCc2ccccc2)[C@H](O)C[C@@H]1O | 15.7% | 0.0% | 5.0% | · | 7.8% | ·
CCCC(=O)OCC(=O)c1[nH]c(C)c(C(C)=O)c1C | -1.8% | -8.6% | -22.6% | -26.0% | -10.5% | 2.2%
CCCc1cc(N2CCN(c3ccccc3F)CC2)n2cnnc2n1 | · | 2.3% | -5.8% | · | · | ·
COc1ccc(C(NC(C)=O)c2cc(Cl)c3cccnc3c2O)cc1 (centres undefined) | 13.1% | -3.4% | -6.0% | -0.1%[2.29 µM] | · | ·
O=C1c2ccccc2NC(c2cccc(F)c2)N1Cc1ccco1 (centres undefined) | 7.94µM* | ? | -2.6% | 4.47µM* | -19.3% | ?
COc1cc(/C=N/NC(=O)COc2c(C)cc([N+](=O)[O-])cc2C)ccc1OC(=O)c1ccccc1 | 8.3% | -4.9% | -6.4% | -10.1% | 28.2µM* | -4.5%
COC(=O)c1cc(C)nc2c1C(=O)C(=O)C=C2N1CCOCC1 | -8.4% | 8.91µM* | -17.2% | · | · | ·
COc1cc(-c2csc(C)n2)ccc1O | -2.0% | -1.4% | -1.7% | · | ? | 3.3%
CSc1ccc(C=NNc2ccc(S(=O)(=O)Nc3ccccc3C(=O)O)cc2[N+](=O)[O-])cc1 | 8.44µM* | · | ? | 20µM* | · | ·
